CSC inhib: blocks cancer stem cells | cancer stem cell-like cells viability, luminescence | inhibition, % at 7.5 µM | 300,000 tested, 1.1% active; in the data active = inhibition above about 75%; tested in HMLE shEcad cells
Gli-Sufu antag: blocks Gli-Sufu signaling in a luciferase reporter; 340,000 tested, 0.74% active; AID 588413; inhibition, % at 5 µM; Sufu-KO-LIGHT fibroblasts, Gli luciferase reporter luminescence;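 active = inhibition above about 55%, limit read from the data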;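 note: 0% = DMSO-treated cells and 100% = wells with medium but no cells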
Mdm2-MdmX inh: inhibitors of human Mdm2/MdmX interaction; O15151+Q00987; SaOS-2 split-luciferase Mdm2/MdmX complementation, luminescence; inhibition, % at 8 µM; 330,000 tested, 3% active; AID 485346;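 active = inhibition of at least 50% at 8 µM in the primary screen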
GRIN3A LBD mod: modulates the human NR3A ligand-binding domain; NR3A LBD differential scanning fluorimetry, Tm shift; 0% = protein alone, 100% = glycine-bound protein; Tm shift relative to glycine control, % at 25 µM; 340,000 tested, 2.5% active; AID 1259313;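 active = melting temperature shift of at least 10% of the positive control shift, at one fixed dose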
Beta cell apopt: beta cell apoptosis inhibition; protection from apoptosis, % (no concentration beside the values); AID 435005; 300,000 tested, 0.8% active; INS-1E cytokine-induced death, ATP luminescence, 48 h; percent of positive-control rescue, neutral wells zero;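 active = Every replicate reaches about 75%, or at least half do and their mean reaches it too, limit read from the data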;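 note: 0% = cytokine-treated negative control wells and 100% = positive control rescue; higher means more ATP so stronger rescue from cytokine killing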
MPTP block: inhibitors of mitochondrial permeability transition pore | isolated mouse mitochondria, Ca2+ swelling absorbance, 30 min | inhibition, % at 10 µM | 360,000 tested, 1.4% active | AID 602449;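 active = inhibition of 50% or more, scaled per plate between neutral and stimulator controls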;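 note: 0% = DMSO wells given calcium and 100% = 1 mM EGTA wells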
Starred values were filed as active, the others as inactive; nt = not tested or not shown. A selection: hits, their analogues and other compounds. The true share with any hit is near 6.6%.

SMILES	CSC inhib	Gli-Sufu antag	Mdm2-MdmX inh	GRIN3A LBD mod	Beta cell apopt	MPTP block
S=C(Nc1ccc2cn[nH]c2c1)Nc1ccc(Cl)cc1Cl	0.3	-0.1	-14.3	12.6*	0.1	-2.0
COc1ccc(-c2cc(=O)c3c(OC)c(OC)c(OC)c(OC)c3o2)cc1OC	-9.6	3.1	37.3	-1.9	-6.3	1.1
O=C1CC(c2ccccc2)CC(O)=C1C=NCc1ccccc1Cl (stereo unspecified)	84.4*	-2.9	34.9	nt	13.0	0.7
CC(C)(Oc1ccc(Br)cc1Cl)C(=O)Nc1ccon1	1.9	-7.6	1.1	12.8*	-3.7	0.1
Cc1ccc(C)c(Nc2ccc(C(=O)NCCc3ccccc3)cn2)c1	19.4	-0.3	2.4	-9.4	5.4	-1.0
C/C(=N\N1C(=O)c2ccccc2NC1c1ccccc1)c1ccccc1O (stereo unspecified)	3.3	-9.7	-21.8	-2.6	87.2*	-0.3
COC(C(=O)N1CCC(n2nccc2NC(=O)C2CC2)CC1)c1ccccc1 (stereo unspecified)	-4.6	29.7	6.9	-1.5	-2.2	-0.9
COc1ccc(/C=N/N=C(\N)c2nonc2N)cc1	nt	-125.6	nt	-17.1	nt	-0.2
O=C1COc2ccc(C(=O)COC(=O)c3ccc(F)cc3Cl)cc2N1	-15.5	7.1	7.4	-1.6	-5.4	1.3
CC(C)C(=O)Nc1cccc(COc2ccccc2CN(Cc2ccccc2)C(=O)OC(C)(C)C)c1	nt	2.1	nt	-5.4	nt	0.1
Cc1ccc(-n2ncc3c2CCCC3NC(=O)c2ocnc2C)cc1C (stereo unspecified)	3.8	58.8*	36.0	0.4	79.9*	32.8
CC(C)(C)Cc1c(-c2ccc(Cl)cc2)nc2c(Cl)cc(C(F)(F)F)cn12	nt	nt	nt	nt	nt	2.9
CS(=O)(=O)c1cnc2c(-c3ccc(F)cc3)cnn2c1N	-7.6	-120.8	-135.7	36.9*	-3.3	-0.6
COc1ccc(C(=O)NCc2nnc(SCC(=O)Nc3cc(Cl)ccc3OC)o2)cc1	7.9	-10.9	20.4	1.8	-10.2	-0.7
COc1ccc(C(=O)NC(=S)Nc2ccc(NC(=O)c3ccco3)cc2)cc1[N+](=O)[O-]	-10.8	5.2	24.1	29.6*	3.8	1.1
Cc1nc2ccc(CN(C)c3ccc(C(=O)N[C@@H](CCC(=O)O)C(=O)O)s3)cc2c(=O)[nH]1	75.3*	nt	nt	nt	-1.6	nt
Cc1cccc(Cn2nnc3ccccc32)c1O	-9.0	1.9	-29.1	-5.1	-5.6	-0.4
O=C(O)c1ccccc1C(=O)Nc1cc(-c2ccccc2)[nH]n1	2.1	12.2	-4.3	-0.1	-12.2	-0.4
c1ccc(CN=C(NCc2ccccc2)NCc2ccccc2)cc1	nt	24.7	nt	2.0	nt	9.8
N#C/C(=C\c1c[nH]c2ccc(Br)cc12)c1ccccn1	78.6*	-6.8	48.6	22.2*	11.6	1.0
CN(C)c1ccc(/C=N/NC(=O)c2ccc(Cl)cc2)cc1	1.9	-12.7	31.1	-1.3	-4.8	0.2
COc1ccc(/C=C/C(=O)Nc2ccc(OC)nc2)cc1	15.5	25.6	8.3	26.1*	-10.8	1.8
Cc1coc2cc3oc(=O)c(CCC(=O)NCC(=O)O)c(C)c3cc12	0.7	-2.7	-6.5	-0.3	-0.4	-0.3
Cc1ccc(/C=N/NC(=O)c2nnn(-c3nonc3N)c2CSc2ccccc2)cc1	2.2	-1.0	7.3	40.5*	nt	6.3
Cc1ccc(OCC(=O)N/N=C\c2ccc(-c3cccc(C(=O)O)c3)o2)c(C)c1	-12.2	-13.3	17.7	12.3*	0.2	3.1
O=C(Nc1ccccc1)OCCCCCOC(=O)Nc1ccccc1	7.7	9.8	30.4	46.1*	5.0	0.5
O=C(NC(=O)N1CCN(c2cccc(Cl)c2)CC1)c1ccc(Cl)cc1	109.5*	5.6	29.1	-6.7	-3.0	0.9
C/C(=N/NS(=O)(=O)c1ccc(C)cc1C)c1c[nH]c2ccccc12	-4.7	-10.2	41.3	11.2*	1.7	2.0
CC(=O)NCCCOc1ccc([N+](=O)[O-])cc1Cl	-5.1	-14.3	18.1	10.3*	-0.9	0.5
CCN(CC)c1ccc(N=Cc2ccc([N+](=O)[O-])o2)cc1	23.4	-20.9	38.7	-2.9	75.4*	8.2
